Source: PubChem BioAssay (NCATS)
Results filed as inconclusive are left out. Active and inactive are the calls of the source. The call rests on the fitted dose curve; in most records, active means well fitted curve in the direction sought with a large enough effect in the signal ratio, with a control signal flat (not every such curve was filed as active); inconclusive means small, poorly fitted or top-dose-only effect, or effect the other way, or a change in a side signal; inactive means no such curve, though single readings can be large or run the other way; the % refers to the signal ratio.

Molecular target: Androgen receptor (Homo sapiens) (UniProt P10275)
Test: qHTS assay for small molecule antagonists of androgen receptor signaling (AID 588516)
Conditions: AR-UAS-bla HEK293, beta-lactamase ratio, antagonist mode, 16 h; series mostly up to 76.8 µM
Text: NIH Chemical Genomics Center [NCGC] U.S. Environmental Protection Agency [EPA] National Institutes of Environmental Health Sciences [NIEHS] National Toxicology Program [NTP] NCGC Assay Overview Androgen receptor (AR), located at chromosome Xq11-12, is an important member of nuclear hormone receptors. AR signaling plays a critical role in AR-dependent prostate cancer and other androgen related diseases. Considerable attention has been given in the past decades to the possibility of some of environmental chemicals which may contribute the endocrine disruption. Therefore, it is important to understand the effect of environmental chemicals in AR signaling pathway.
NCGC Assay Protocol Summary Using a beta-lactamase reporter-gene under control of the AR response element, a cell-based assay [GeneBLAzer AR-UAS-bla-GripTite assay developed by Invitrogen] was used to measure AR ligands signaling. AR-UAS-bla-GripTite HEK 293 cells were used with assay medium containing 10% dialyzed FBS, 0.1 mM NEAA and 1 mM sodium pyruvate. The assay was performed in clear bottom black Greiner 1536-well plates. Library compounds were measured for their ability to inhibit the reporter gene activity. Compounds were screened in a titration series in 1536-well format. The fluorescence intensity (405 nm excitation, 460/530 nm emission) was measured using an EnVision plate reader. Data was normalized relative to R1881 (10nM, 100%), and DMSO only wells (basal, 0%). Concentration-response titration points for each compound were fitted to the Hill equation yielding concentrations of half-maximal inhibition (IC50) and maximal response (efficacy) values. qHTS protocol for AR beta-lactamase assay in antagonist mode [Step] [Parameter] [Value] [Description] 1. Reagent; 5 uL; 2000 cells/well 2. Incubation; 37 C for 5 hrs 3. Compounds; 23 nL; 0.59 nM to 92 uM 4. Controls (Cyp Ac, AR antagonist); 23 nL, dose response, 1:3 dilutions with duplicates 5. Agonist (Stimulator); 1uL; R1881 at 10nM (final) concentration 6. Incubation; 37 C for 16 hrs 7. Detection reagent; 1 uL of CCF4-dye 8. Incubation; RT for 2 hrs 9. Detection; Fluorescence; Envision plate reader

Chain of Androgen receptor (Homo sapiens) (P10275 whole entry, looked up): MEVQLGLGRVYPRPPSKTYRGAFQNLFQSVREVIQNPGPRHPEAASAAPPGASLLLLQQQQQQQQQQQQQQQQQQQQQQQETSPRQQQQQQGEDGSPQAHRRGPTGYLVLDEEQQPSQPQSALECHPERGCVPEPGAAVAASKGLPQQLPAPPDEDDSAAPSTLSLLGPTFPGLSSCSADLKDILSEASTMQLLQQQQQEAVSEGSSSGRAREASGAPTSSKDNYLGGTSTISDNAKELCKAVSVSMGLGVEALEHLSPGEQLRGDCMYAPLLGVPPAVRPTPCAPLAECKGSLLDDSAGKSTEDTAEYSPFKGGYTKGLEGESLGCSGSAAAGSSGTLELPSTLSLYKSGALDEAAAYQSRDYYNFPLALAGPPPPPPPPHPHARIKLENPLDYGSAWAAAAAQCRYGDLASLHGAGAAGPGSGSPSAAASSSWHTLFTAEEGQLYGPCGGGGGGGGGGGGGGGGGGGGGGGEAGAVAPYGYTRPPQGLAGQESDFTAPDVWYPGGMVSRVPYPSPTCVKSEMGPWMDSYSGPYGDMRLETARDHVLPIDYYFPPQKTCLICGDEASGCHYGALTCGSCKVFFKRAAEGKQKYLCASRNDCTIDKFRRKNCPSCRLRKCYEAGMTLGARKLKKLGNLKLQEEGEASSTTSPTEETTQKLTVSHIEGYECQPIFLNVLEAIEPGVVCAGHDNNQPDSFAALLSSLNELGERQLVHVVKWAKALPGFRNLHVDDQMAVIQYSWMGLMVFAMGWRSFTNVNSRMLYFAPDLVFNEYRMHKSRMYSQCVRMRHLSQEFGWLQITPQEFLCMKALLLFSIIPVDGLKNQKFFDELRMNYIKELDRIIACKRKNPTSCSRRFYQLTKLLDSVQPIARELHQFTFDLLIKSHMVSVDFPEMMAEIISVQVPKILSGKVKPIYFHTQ

| Compound | outcome |
| --- | --- |
| O=c1ccc(=O)[nH][nH]1 | inactive |
| FC(Cl)(Cl)Cl | inactive |
| CC(C)(OOC(C)(C)c1ccccc1)c1ccccc1 | inactive |
| CC(=O)NNc1ccccc1 | inactive |
| CCOP(=S)(OCC)Oc1nc(Cl)c(Cl)cc1Cl | inactive |
| BrCC(Br)C1CCC(Br)C(Br)C1 (stereo unspecified) | inactive |
| CCCN(CCC)c1c([N+](=O)[O-])cc(C(F)(F)F)cc1[N+](=O)[O-] | inactive |
| O=[N+]([O-])c1cccc2c([N+](=O)[O-])cccc12 | inactive |
| Cc1cc(N=Nc2ccccc2C)ccc1N | inactive |
| [N-]=[N+]=[N-] | inactive |
| N#CC(Cl)(Cl)Cl | inactive |
| O=NN1CCCCC1 | inactive |
| O=[N+]([O-])c1c(Cl)c(Cl)c(Cl)c(Cl)c1Cl | inactive |
| S=c1[nH]c2ccccc2[nH]1 | inactive |
| C=C(C)CCl | inactive |
| O=[N+]([O-])c1ccc(O)c([N+](=O)[O-])c1 | inactive |
